Source: PubChem
RORg inh – qHTS for inhibitors of ROR gamma transcriptional activity; 310,000 tested, 5.4% active; Nuclear receptor ROR-gamma (Mus musculus), P51450; Drosophila S2 Gal4-RORgamma UAS-luciferase reporter, 20 h; Potency, µM (doses to about 53.6 µM), for the others: top-dose activity change, negative = inhibition, actives largely listed as inhibitors; AID 2551, 2010; note: nearly all actives have a fitted effect of over 60% in size
Target sequence (P51450 whole entry, looked up, the tested form may be a part): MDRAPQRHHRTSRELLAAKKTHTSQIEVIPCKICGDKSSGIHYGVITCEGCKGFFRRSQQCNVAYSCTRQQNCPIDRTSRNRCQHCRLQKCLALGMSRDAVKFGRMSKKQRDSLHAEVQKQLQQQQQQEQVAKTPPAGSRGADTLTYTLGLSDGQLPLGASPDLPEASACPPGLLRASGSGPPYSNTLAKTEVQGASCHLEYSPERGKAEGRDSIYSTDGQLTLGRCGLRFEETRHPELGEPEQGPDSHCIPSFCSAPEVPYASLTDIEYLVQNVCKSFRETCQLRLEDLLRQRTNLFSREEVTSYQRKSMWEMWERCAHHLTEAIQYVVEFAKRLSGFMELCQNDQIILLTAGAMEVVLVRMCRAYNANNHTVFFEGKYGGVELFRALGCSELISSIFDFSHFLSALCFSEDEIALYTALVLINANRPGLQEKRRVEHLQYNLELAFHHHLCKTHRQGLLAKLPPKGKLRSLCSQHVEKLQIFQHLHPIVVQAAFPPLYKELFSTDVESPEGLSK
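Stable Schneider cell line, Gal4 DNA-binding domain fused to ROR gamma, UAS-luciferase. Cmpd 1 hr RT → CuSO4 700 uM final → 20 hr RT → luciferase reagent 10 min → luminescence.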
TDP1 block – qHTS Assay for Inhibitors of Tyrosyl-DNA Phosphodiesterase (TDP1); Tyrosyl-DNA phosphodiesterase 1 (Homo sapiens), Q9NUW8; Potency, µM (highest dose often 130 µM), for the others: at the top dose activity change, negative = inhibition, actives largely listed as inhibitors; AID 485290, 2010; recombinant TDP1, AlphaScreen DNA substrate cleavage; 350,000 tested, 0.28% active; note: nearly all actives have a fitted effect of over 40% in size
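Here, a 5' biotin and 3' phosphotyrosine-FITC DNA oligonucleotide reports Tdp1 activity: intact substrate bridges AlphaScreen beads, while cleavage leaves a 3' phosphate and drops signal. All incubations at room temperature.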
TDP1 cell CPT – qHTS for Inhibitors of human tyrosyl-DNA phosphodiesterase 1 (TDP1): qHTS in cells in presence of CPT; chicken DT40 Tdp1-/-;hTDP1 cells + 20 nM CPT, ATP luminescence, 48 h; Potency, µM (top dose mostly 46.2 µM), for inactives: top-dose activity change, negative = growth inhibition, most hits filed as inhibitors; 420,000 tested, 12% active; AID 686979, 2013; note: nearly all actives have a fitted effect of over 55% in size
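Cell growth measured by CellTiter-Glo luminescence after a minimum 48 h, 37 C compound exposure with 20 nM CPT in Tdp1-knockout DT40 cells stably expressing hTDP1, seeded 400/well; qHTS titration format.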
DT40 TDP1 no CPT – qHTS for Inhibitors of human tyrosyl-DNA phosphodiesterase 1 (TDP1): qHTS in cells in absence of CPT; DT40 Tdp1-/- hTDP1 cells, no CPT, ATP luminescence, 48 h; Potency, µM (doses to about 46.2 µM), for the others: top-dose activity change, negative = growth inhibition, most hits filed as inhibitors; 420,000 tested, 15% active; note: nearly all actives have a fitted effect of over 55% in size
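Stably hTDP1-transfected Tdp1-null chicken DT40 cells were treated with library compounds minus camptothecin and grown for at least 48 hr at 37 °C, after which cellular ATP was quantified by luminescence.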
VP16 counter – VP16 counterscreen qHTS for inhibitors of ROR gamma transcriptional activity | Drosophila S2 Gal4-VP16 UAS-luciferase, luminescence, 20 h | Potency, µM (top dose mostly 53.6 µM), without a hit: at the highest dose activity, negative = inhibition, hits mostly inhibitors | 310,000 tested, 3.5% active;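 note: Gal4-VP16 expression switched on by copper sulfate through the metallothionein promoter; nearly all actives have a fitted effect of over 50% in size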
* marks the source's active call; other numbers are inactive results; ? = inconclusive; nt = not tested or not shown; [ ] = remark or other dose. This is a sample that favours compounds with a hit; in the whole collection about 19% have one here. Calls come from the whole dose curve; as a rule, active = well fitted curve in the direction sought with a large enough effect; inconclusive = small, poorly fitted or top-dose-only effect, or another doubt; inactive = no such curve, though single readings can be large; an effect the other way counts as inactive or inconclusive. % is set by controls: 0 for no effect and ±100 for the full control effect; potency is the fitted concentration of half-maximal effect.

SMILES	RORg inh	TDP1 block	TDP1 cell CPT	DT40 TDP1 no CPT	VP16 counter
O=C1CCc2cc(OCCCCc3nnnn3C3CCCCC3)ccc2N1	?	-2.7%	?	16.4µM*	?
Cc1cc(NCCCCCCCNc2cc(C)nc3cc([N+](=O)[O-])ccc23)c2ccc([N+](=O)[O-])cc2n1	nt	nt	1.64µM*	1.3µM*	nt
Cc1cccc(-c2ccc(-c3cc(=O)oc4cc(C)cc(C)c34)cc2)c1	17.1%	-5.1%	nt	nt	0.8%
Cc1ccc(C(=O)C(C)OC(=O)Cc2n[nH]c(=O)c3ccccc23)cc1 (centres undefined)	nt	0.6%	11.6µM*	18.4µM*	nt
COCCCn1c(=N)c(C(=O)NC2CCCC2)cc2c(=O)n3cccc(C)c3nc21	nt	nt	?	23.1µM*	nt
Cc1cccc(CN2CCC(CNc3ncnc4onc(-c5ccc(Cl)cc5)c34)CC2)c1	nt	1.3%	?	?	nt
COc1ccccc1-c1cc(C(F)(F)F)nc(S(=O)(=O)CCCC(=O)Nc2cc(OC)c(OC)c(OC)c2)n1	nt	5.9%	?	20.6µM*	nt
Cn1c(=O)c([N+](=O)[O-])c(NCC(O)c2ccccc2)c2ccccc21 (centres undefined)	6.2%	5.3%	?	18.4µM*	-10.1%
COc1ccc(OC)c(CCNC(=O)c2cc3cccc4c3n2CCS4)c1	nt	2.8%	?	?	nt
CC(=O)N1CCCc2ccc(NC(=O)c3ccc(OC(C)C)cc3)cc21	nt	-1.2%	?	16.4µM*	nt
Cc1nnc(SCc2ccc([N+](=O)[O-])cc2)[nH]c1=O	-1.3%	-5.4%	9.5%	6.4%	-1.7%[10 µM]
CCC(C)c1ccc(NC(=O)C2CC3CCC2C3)cc1 (centres undefined)	nt	nt	?	25.9µM*	nt
O=C(CN1CCOCC1)Nc1ccc2c(c1)OC(F)(F)O2	-1.5%	3.6%	17.2%	-3.8%	-11.4%
NNC(=O)/C=C/c1ccc(Cl)cc1Cl	-26.7%	6.0%	10.2%	-0.8%	5.1%
CC(C)(C)n1nnnc1C(c1ccc(C#N)cc1)N1CCCC2(CCCCC2)C1 (centres undefined)	-7.0%	0.0%	20.6µM*	23.1µM*	-8.0%
O=C(NNC(=O)C1CC2CCC1C2)c1ccccc1 (centres undefined)	-1.0%	-0.6%	-0.8%	8.1%	1.0%
C1CCN(c2nc3nonc3nc2NCC2CCOCC2)CC1	?	2.7%	-6.9%	3.6%	0.5%
CCN1CCc2c(sc(NC(=O)c3ccc(S(=O)(=O)N(C)c4ccccc4)cc3)c2C(=O)NC)C1	?	7.8%	16.4µM*	20.6µM*	?
Cc1ccc(NC(=O)c2c(C)oc3ccc(O)c(CN4CCCCC4)c23)c(C)c1	nt	0.0%	11.6µM*	16.4µM*	nt
CC(=C\C(=O)O)/C(=C/c1ccc(C)o1)C(=O)O	41.4%	nt	14.6µM*	20.6µM*	-25.7%
Cc1ccc2[nH]c(CSc3ccccc3)cc(=O)c2c1	44.5%	nt	18.4µM*	16.4µM*	-14.6%
COc1ccc(NC(=O)C2=C(C)Nc3nc(SCc4ccccc4)nn3C2c2cc(OC)ccc2OC)cc1 (centres undefined)	nt	-2.6%	?	?	nt
CCOc1ccc2nc(N3CCCC(C(=O)NCCCOC)C3)sc2c1 (centres undefined)	nt	2.0%	16.4µM*	18.4µM*	nt
O=C1OCC(c2ccccc2)=C1c1ccccc1	-5.7%	-0.2%	-1.4%	-10.2%	-14.7%
CCCN(CCC)C(=O)CC(c1ccccc1)c1cc(C)ccc1O (centres undefined)	24.7%	4.7%	?	?	-4.8%
SMILES	RORg inh	TDP1 block	TDP1 cell CPT	DT40 TDP1 no CPT	VP16 counter
COc1ccc(C(=O)C(CCCCC(CN(C)C)C(=O)c2ccc(OC)cc2)CN(C)C)cc1 (centres undefined)	-2.7%	2.0%	20.6µM*	5.8µM*	-3.4%
CC(=O)Nc1ccc(S(=O)(=O)NC2(C(F)(F)F)NC(=O)N(CC(C)C)C2=O)cc1 (centres undefined)	12.1%	2.7%	6.8%	-12.7%	6.6%
CN(Cc1nc2ccccc2c(=O)[nH]1)C(=O)c1cccc(S(=O)(=O)N2CCc3ccccc32)c1	nt	-0.3%	?	?	nt
O=C(c1cccc(S(=O)(=O)N2CCCCCC2)c1)N1CCN(c2ccccc2)CC1	19.6%	4.8%	?	-14.1%	-0.4%
Cc1ccc2nc(COc3ccccc3NC(=O)c3ccccc3C)cc(=O)n2c1	nt	2.7%	-19.0%	?	nt
CCN(CC)S(=O)(=O)c1cc(NC(=O)c2cc([N+](=O)[O-])ccc2N2CCOCC2)ccc1C	-11.9%	6.1%	?	16.4µM*	-1.1%
O=C(O)c1ccc(-c2ccc(-c3ccccc3)cc2)s1	?	13.2%	nt	nt	?
C[C@@H](C(=O)Nc1ccc2c(c1)OCCO2)n1nnc2ccccc2c1=O	1.7%	3.2%	13.7%	1.5%	?
S=C(NCc1cccs1)Nc1cccc2ccccc12	3.55µM*	0.0%	5.9%	-17.8%	?
CCOc1cc(C(=O)NC(=S)Nc2cccnc2)cc(OCC)c1OCC	12.6µM*	8.2%	?	23.1µM*	?
Cc1cccc(N/C=C/c2onc(C)c2[N+](=O)[O-])c1	-6.1%	4.1%	?	9.2µM*	-12.8%
CC1=C(C(=O)N2CCCCCC2)CC(CC(=O)NCc2cccs2)C(=O)N1Cc1ccccc1 (centres undefined)	nt	nt	-26.7%	?	nt
O=C(COC(=O)CCCc1c[nH]c2ccccc12)Nc1ccc2c(c1)OCO2	-4.9%	12.1%	-5.4%	-8.6%	-2.6%
CC1N(C)c2cc(NC(=O)c3cccs3)c(P(=O)(Nc3ccc([N+](=O)[O-])cc3)N3CCOCC3)cc2C1(C)C (centres undefined)	?	10.4%	?	18.4µM*	-2.1%
CN1CCN(c2ccc(NC(=S)NC(=O)c3cccc4ccccc34)cc2)CC1	?	7.6%	23.1µM*	11.6µM*	?
O=C(NCc1ccccc1Cl)c1cc2cccc3c2n1CCS3	nt	5.6%	23.1µM*	?	nt
CCCOc1ccc(C(=O)NC(=S)N2CCN(c3ncc4c(=O)c(C(=O)O)cn(CC)c4n3)CC2)cc1	nt	nt	23.1µM*	?	nt
Cc1ccc(C(c2nnnn2C2CCCCC2)N2CCN3CCCC3C2)cc1 (centres undefined)	-0.7%	4.1%	?	-25.2%	-3.1%
Cc1cc(C)n(-c2cc(-c3ccccc3)nc(C)n2)n1	0.9%	0.0%	16.4µM*	?	11.5%
CCN(CC)c1ccc(S(=O)(=O)N2CCOCC2)cc1NC(=O)COC(=O)c1cccnc1SC	nt	8.0%	?	16.4µM*	nt
O=C(Nc1nnc(-c2ccccn2)o1)c1cccc(Cl)c1	0.708µM*	6.9%	?	?	1µM*
